gsp ag: agonists of gsp mutant (McCune-Albright syndrome) | AID 624287 | gsp mutant cells, cAMP HTRF, 30 min | hit rate 0.13% among 340,000 | Potency, µM (top dose mostly 76.9 µM), for the others: at the top dose activation (cAMP increase), usual class: activators; active = well fitted activation curve with a large enough effect; inconclusive = small, poorly fitted or top-dose-only effect, or another doubt; inactive = no such curve, though single readings can be large or run the other way; cell line not stated here;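 also: phosphodiesterase inhibitor Ro 20-1724 added with compounds to block cAMP breakdown; potency is read from the fitted curve at half-maximal effect; nearly all actives have a fitted effect of over 60% in size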
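Cells in DMEM/10% FBS with G418 were pretreated with compounds in DMSO plus […] (300 uM stock) for 30 min at 37C. cAMP was measured by HTRF (cAMP-d2 plus anti-cAMP antibody-K) after 30 min at room temperature.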
RXFP1 ag: activates the human relaxin receptor RXFP1; hit rate 0.3% among 370,000; Potency, µM (series often up to 57.5 µM), for inactives: at the top dose activation, actives largely listed as activators; Q9HBX9; HEK293T-RXFP1 cAMP TR-FRET, 30 min; response scale: percent of porcine relaxin response, buffer zero; active = well fitted activation curve with a large enough effect; inconclusive = small, poorly fitted or top-dose-only effect; also: potency is read from the fitted curve at half-maximal effect; % is scaled to controls: 0 for no effect and ±100 for the full control effect; nearly all actives have a fitted effect of over 60% in size
Target sequence (Q9HBX9 whole entry, looked up): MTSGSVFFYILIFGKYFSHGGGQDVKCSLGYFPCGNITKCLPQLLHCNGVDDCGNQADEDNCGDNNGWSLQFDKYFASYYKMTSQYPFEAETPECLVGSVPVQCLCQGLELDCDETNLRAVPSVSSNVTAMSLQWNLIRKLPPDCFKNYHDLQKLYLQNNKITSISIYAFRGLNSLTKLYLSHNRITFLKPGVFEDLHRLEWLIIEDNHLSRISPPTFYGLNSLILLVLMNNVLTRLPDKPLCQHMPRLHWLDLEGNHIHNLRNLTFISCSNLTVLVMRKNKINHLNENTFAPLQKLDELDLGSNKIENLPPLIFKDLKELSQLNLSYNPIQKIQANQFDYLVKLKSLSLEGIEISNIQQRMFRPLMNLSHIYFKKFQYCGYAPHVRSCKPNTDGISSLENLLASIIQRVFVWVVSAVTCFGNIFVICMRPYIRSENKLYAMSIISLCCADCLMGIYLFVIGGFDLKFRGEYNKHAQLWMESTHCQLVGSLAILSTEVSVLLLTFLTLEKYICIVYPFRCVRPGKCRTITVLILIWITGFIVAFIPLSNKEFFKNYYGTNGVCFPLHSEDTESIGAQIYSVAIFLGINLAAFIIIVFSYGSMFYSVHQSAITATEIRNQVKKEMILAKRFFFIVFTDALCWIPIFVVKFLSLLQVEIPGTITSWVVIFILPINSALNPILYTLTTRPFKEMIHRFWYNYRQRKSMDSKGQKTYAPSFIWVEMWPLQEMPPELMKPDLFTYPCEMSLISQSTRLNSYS
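HEK293 cells stably expressing RXFP1, treated 30 min at 37C with compounds plus PDE4 inhibitor Ro 20174; cAMP measured by HTRF TR-FRET. Normalized to buffer and 29 nM porcine relaxin; EC50 by Hill fit.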
Akt phos inh: blocks phosphorylation of Akt | Neuro2A IGF-stimulated pAkt S473 HTRF, 20 min; hits give low values | activity change, % for hits at 50 µM | hit rate 0.32% among 360,000; in the data active = activity change below about -80%; inconclusive = mostly about -51% to -80%; also: % is scaled to controls: 0 for no effect and ±100 for the full control effect
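Neuro2A cells (4,500/well, DMEM with 0.5% FBS) were treated with compound at a single 50 µM final concentration, stimulated with 6 nM IGF for 20 min at 37 °C, and lysed. Phospho-Akt Ser473 was read by HTRF as 665/615 ratio ×10^4.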
gsp antag: gsp mutant antagonism | hit rate 0.4% among 340,000 | Potency, µM (highest dose often 76.9 µM), for inactives: at the top dose activity change, negative = inhibition, hits mostly inhibitors | gsp-mutant cells, cAMP HTRF, 30 min | AID 624288; calls by dose curve; cell line not stated here;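 also: intracellular cAMP measured with PDE inhibitor Ro 20-1724 present during compound exposure; potency is read from the fitted curve at half-maximal effect; % is scaled to controls: 0 for no effect and ±100 for the full control effect; nearly all actives have a fitted effect of over 65% in size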
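Cells in G418 medium, seeded 16-24 h, 37C; buffer exchange to DPBS + 1 mM CaCl2, 0.5 mM MgCl2, 0.05% BSA; cpds in DMSO + […] (300 uM stock), 30 min 37C; HTRF cAMP detection.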
RXFP1 antag: blocks the human relaxin receptor RXFP1. Q9HBX9. HEK293-RXFP1, relaxin-stimulated cAMP HTRF, 30 min; hits give low values. activity change, negative = inhibition, % at 57.5 µM. hit rate 0.59% among 350,000. AID 1259400;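 active = activity change of -60% or lower, but not beyond a set lower limit; inconclusive = change between -60% and -40%, or beyond the set limit; inactive = change above -40%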; also: % is scaled to controls: 0 for no effect and ±100 for the full control effect
* marks the source's active call; other numbers are inactive results; i = inactive; u = inconclusive; x = no result given; ! = a repeat was not active; [ ] = dose if it differs, or a comment. Only some compounds are listed: those with a hit (about 1.2% of all), similar ones and a draw of the others.

SMILES | gsp ag | RXFP1 ag | Akt phos inh | gsp antag | RXFP1 antag
C/C(=N/NC(=O)c1ccc(C)nc1)c1ccc2c(c1)CCCC2 | -1%[15.4 µM] | 1% | i | 12% | -62*
CCOC(=O)c1cccc(NC(=O)CCc2nnc3ccc(N4CCCCC4)nn23)c1 | 35µM* | 9% | i | -10% | 24
CCOc1ccc(/C=C2\SC(=O)N(CCNC(=O)C3COc4ccccc4O3)C2=O)cc1OC (centres undefined) | -5% | -2% | i | 28µM* | x
O=C1CCCc2c(O)cccc21 | x | x | x | x | -4
Cn1c(=O)cc(SCC(=O)N2CCCC2)c2ccc(Cl)cc21 | 11µM* | 7% | i | -19% | 28
COc1ccc(-c2nc(SCC(=O)NCCCc3ccccc3)n[nH]2)cc1 | x | 6% | x | x | -20
Cc1ccc(NC(=S)NC(=O)/C=C/c2ccco2)c(O)c1 | 6% | 3% | i | -10% | -63*
COCCn1c(=S)[nH]c2cc(C(=O)N3CCN(c4ccccc4OC)CC3)ccc2c1=O | 5% | 0% | x | -3% | -112*
CC(NC(=O)CN(c1cccc(C(F)(F)F)c1)S(C)(=O)=O)c1ccccc1 (centres undefined) | -19% | 1% | i | 0% | 6
COCCn1c(=O)[nH]c2cc(C(=O)N3CCN(c4ccccc4OC)CC3)ccc2c1=O | 5% | -1% | i | 4% | -14
O=C(CSc1nnc(Cc2cccs2)n1-c1ccccc1)NCc1ccc2c(c1)OCO2 | -43% | 0% | -85%* | -13% | -19
COc1cc(CNCCO)cc(Cl)c1OCc1ccc(Cl)cc1Cl | u | 2% | i | 8% | -36
CCN(CC)C(=O)C1CCCN(C/C(C)=C/c2ccccc2)C1 (centres undefined) | 11% | 0% | i | 0% | 13
Cc1ccc(C)c(CS(=O)(=O)c2cn(CC(=O)N(C(C)C)C(C)C)c3ccccc23)c1 | x | 0% | x | x | -22
O=C(Nc1ccc(S(=O)(=O)N2CCOCC2)cc1)c1cccnc1 | -2%[15.4 µM] | 0% | i | 4% | -8
CC(C)Cn1c(=O)c2sccc2n2c(CCCC(=O)N3CCN(c4ccc(F)cc4)CC3)nnc12 | x | 5% | x | x | -7
Cc1ccc(NC(=O)c2nc(S(=O)(=O)Cc3ccc(F)cc3)ncc2Cl)cc1C | x | 2% | x | x | u
Cc1ccccc1OCC(=O)Nc1ccc(S(=O)(=O)N(Cc2ccccc2)c2ccccc2)cc1 | x | -3% | x | x | -6
CCc1ccc(NC(=O)CC2C(=O)N(c3cccc(OC)c3)C(=O)N2Cc2ccco2)cc1 (centres undefined) | x | 2% | x | x | 9
COC(=O)c1cccc(Nc2c(-c3ccc(OC)cc3)nc3nc[nH]n23)c1 | x | 4% | x | x | -23
COc1ccc(-c2cc3nc(-c4ccccc4)cc(N4CCCC(O)C4)n3n2)cc1 (centres undefined) | u | 15% | i | 35µM* | -3
Cn1c(=O)c2sccc2n2c(CCCC(=O)N3CCCCC3)nnc12 | u | 18µM* | x | -4% | 4
O=C(O)CCCCCN1C(=O)/C(=C\c2cn(-c3ccccc3)nc2-c2cccs2)SC1=S | -49% | 4% | i | 35µM* | 4
CCN(CC)c1ccc(N2C(=O)/C(=C/c3cccs3)SC2=S)cc1 | -27% | 1% | -103%* | -1% | -6
CCOc1ccc2oc(=O)cc(CN3CCN(c4cc(C)ccc4C)CC3)c2c1 | x | -1% | x | x | -5
SMILES | gsp ag | RXFP1 ag | Akt phos inh | gsp antag | RXFP1 antag
O=c1cc(-c2ccccc2)[nH]n1-c1ccccc1 | 20% | x | i | -18% | -73*
COc1cc(NC(=O)CCc2c(C)nn(-c3ccc(N4CCCCC4)nn3)c2C)cc(OC)c1OC | x | 4% | x | x | 5
COc1ccc(NC(=O)CN(C)C(=O)CC2CCCC2)cc1 | -12%[15.4 µM] | -1% | i | 12% | -74*
CC12CCC(C(=O)NCCN3CCCCC3)(CC1=O)C2(C)C (centres undefined) | -15% | 1% | -114%* | 4% | -17
COc1ccc([C@H]2[C@H](C(=O)C(C)(C)C)N3N=Cc4ccccc4C3[C@]23N=C(c2ccccc2)OC3=O)cc1OC (some centres undefined) | -14% | 2% | -106%* | -1% | -5
O=C(C#Cc1ccccc1)c1ccc([N+](=O)[O-])cc1 | 7%[15.4 µM] | -1% | i | 4% | -61*
CCOc1ccccc1CN1CCc2nc(Nc3ccc4c(c3)OCCO4)ncc2C1 | x | 0% | x | x | -37
CC(=O)NC(c1ccco1)c1cc(Cl)c2ccc(N(C)C)nc2c1O (centres undefined) | x | 1% | x | x | x
CN(C)CCSc1nnc2sc3ccccc3n12 | u | 5% | -106%* | 5% | 4
CCOC(=O)c1ccc(NC(=O)CCc2nc(-c3cccc(C)c3)no2)cc1 | -11% | 2% | i | 35µM* | -21
CN1CC(=O)NC1=N | x | x | x | x | 3
Cc1ccc(C(C)C)c(OCC(=O)NCC2(N3CCOCC3)CCCCC2)c1 | x | 4% | x | x | -111*
O=C(Nc1nc(-c2cccnc2)cs1)c1cccc([N+](=O)[O-])c1 | 10%[15.4 µM] | 0% | i | 3% | -14
Cc1c(C(=O)OCc2ccccc2)[nH]c2c1C(=O)CC(c1ccc(C(C)(C)C)cc1)C2 (centres undefined) | x | -3% | x | x | -11
Cc1ccccc1OCC(=O)NNC(=O)c1ccc(-c2ccccc2)cc1 | -15% | 1% | -83%* | 13% | -7
CCn1c(C(=O)NCc2ccccc2)cc2sc(Cl)cc21 | x | 7% | x | x | -28
CC1CCc2c(sc(NC(=O)CSc3nnc(-c4ccccc4)o3)c2C#N)C1 (centres undefined) | 13% | 1% | i | -1% | -6
CN1CCN(S(=O)(=O)c2cccc(S(=O)(=O)c3ccc(Cl)c(Cl)c3)c2)CC1 | 23% | -1% | -108%* | -1%[15.4 µM] | 1
Cn1c(SCC(=O)Nc2ccc(NC(=O)c3ccccc3F)cc2)nnc1-c1ccncc1 | 6%[15.4 µM] | 23% | i | 50µM* | 3
O=[N+]([O-])c1ccc(NN=Cc2cc(Br)ccc2O)nc1 | 34% | x | i | -2% | -74*
CCN(C(=O)c1cc2c(=O)n3ccccc3nc2s1)C1CCCCC1 | -2%[15.4 µM] | 28% | i | x | -2
CCOC(=O)C1CCN(C(=O)c2oc3ccc4c(c3c2C)C(O)CC2(CCCCC2)O4)CC1 (centres undefined) | -1% | 0% | i | 0% | -94*
CCCS(=O)(=O)Nc1cc(-c2cn3cccc(C)c3n2)ccc1C | x | -3% | x | x | x
CCOC(=O)c1cc(-c2ccccc2)n(CC(=O)N(C)c2ccc(OC)cc2)c1C | x | -3% | x | x | -74*
